# Results filed as inconclusive are left out. A call without a number means that no potency is given here. Values without a mark were called inactive. Calls of active or inactive are those of the source. Unless noted, calls follow the shape of the dose curve; as a rule, active = well fitted curve in the direction sought with a large enough effect; inconclusive = small, poorly fitted or top-dose-only effect, or another doubt; inactive = no such curve, though single readings can be large; an effect the other way counts as inactive or inconclusive.
# Tests used:
# [1] = P-glycoprotein substrates identified in KB-8-5-11 adenocarcinoma cell line, qHTS therapeutic library screen (AID 1346987); also: nearly all actives have a fitted effect of over 65% in size; also: potency is read from the fitted curve at half-maximal effect
# Outline: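 Steps: plate 500 KB-8-5-11 cells/well in DMEM + 10% FCS (colchicine removed); pin compounds in dose-response; incubate 72 h, 37 degree C, 5% CO2; add CellTiter-Glo, 5 min; read luminescence.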
# [2] = P-glycoprotein substrates identified in KB-3-1 adenocarcinoma cell line, qHTS therapeutic library screen (AID 1346986); settings: KB-3-1 parental cells viability, CellTiter-Glo, 72 h; at 44.5 µM (top of the series) unless noted; also: nearly all actives have a fitted effect of over 60% in size
# Protocol: The ATP-binding cassette transporters P-glycoprotein (P-gp) is known to limit brain penetration of many chemotherapy drugs. […] We used the CellTiter-Glo viability assay to test library compounds against the parental KB-3-1 human cervical adenocarcinoma cell line and the colchicine-selected sub-line KB-8-5-11 that over-expresses P-gp. KB-8-5-11 cells were also tested in the presence of a P-gp inhibitor (tariquidar) to assess reversability of transporter-mediated resistance. Of the tested compounds, a total of 90 P-gp substrates were identified including 55 newly identified P-gp substrates. Substrates were confirmed using an orthogonal killing assay against HEK-293 cells transfected with P-gp. As exemplars, we confirmed that AT7159 (cyclin-dependent kinase inhibitor); AT9283, (Janus kinase 2/3 inhibitor); ispinesib (kinesin spindle protein inhibitor); gedatolisib (PKI-587, phosphoinositide 3-kinase/mammalian target of rampamycin inhibitor); GSK-690693 (AKT inhibitor); and KW-2478 (heat shock protein 90 inhibitor) were substrates , and direct ATPase stimulation was assessed. ABCG2 was also found to confer high levels of resistance to AT9283, GSK-690693 and gedatolisib, while ispinesib, AT7519 and KW-2478 were weaker substrates.
# The HeLa derivative cell line, KB-3-1, and its colchicine-selected, P-gp-overexpressing subline, KB-8-5-11 were maintained in DMEM with 10% FCS and Pen/Strep with glutamine at 37 degree C in 5% CO2. For KB-8-5-11 cells, colchicine was added to the medium at a concentration of 100 ng/mL. HEK-293 cells transfected with empty vector (pcDNA) or vector containing human ABCB1 (MDR-19) or ABCG2 (R-5) have been described previously (Robey, Lin, Qiu, Chan & Bates, 2011) and were maintained in EMEM supplemented with 10% FCS, Pen/Strep and glutamine with 2 mg/ml G418 to select for the expression of the transporter. Cultures were confirmed to be free of mycoplasma infection using the MycoAlert Mycoplasma Detection Kit (Lonza, Walkersville, MD). For the screen, assay medium was identical to culture medium except for KB-8-5-11 where colchicine was excluded from the medium.
# All cell lines were plated into 1536-well plates at 500 cells/well in 5 uL media. Compounds were then pinned in dose-response using a 1536-head pin tool (Kalypsis, San Diego, CA) and plates were incubated at 37 degree C in 5% CO2 for an additional 72 h. CellTiter-Glo reagent (Promega) was dispensed into the wells, incubated for 5 min and luminescence was read on a ViewLux instrument (Perkin-Elmer). Cytotoxic compounds were defined as those that yielded a curve class of -1.1, -1.2, -2.1, -2.2, -2.3, or -2.4, a maximum response of >50% and an AC50 of < 10 uM. Cherry-picked hits from screening analysis were tested with both the KB pair of cell lines, and the pcDNA (empty vector control) and MDR-19 (P-gp overexpressing) pair were tested, in the absence and presence of tariquidar.
# [3] = NS1 protein of Zika virus - qHTS assay to identify small molecule inhibitors in human HEK 293 cells (AID 1347053); also: nearly all actives have a fitted effect of over 55% in size
# Outline: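 HEK 293; 20 h pre-culture, 37 C/5% CO2; cpd 1 h pre-infection; ZIKV MR766, MOI = 0.5, 24 h, 37 C; TR-FRET NS1 readout (two anti-NS1 Abs); norm. to no-virus vs infected.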
# [4] = Natriuretic polypeptide receptor (hNpr1) antagonism - Pilot counterscreen GloSensor control cell line (AID 1347045; calls by dose curve)
# Outline: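 Luminescence was read before and 20 min after adding 50 uM SNP, which stimulates soluble guanylyl cyclase. The HEK293 cells expressing the GloSensor cGMP sensor had been preloaded with 2% reagent for 2 h and treated with compound.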
# [5] = target: Atrial natriuretic peptide receptor 2 (Homo sapiens) (UniProt P20594); test: Natriuretic polypeptide receptor (hNpr2) antagonism - Pilot subtype selectivity assay (AID 1347050; calls by dose curve)
# Outline: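 Pilot selectivity screen against hNpr2: HEK293 cGMP-sensor cells are treated with LOPAC1280 compounds, then with hNppC peptide at 1 nM final. The cGMP-driven luminescence change over 20 min at room temperature is the read-out.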
# [6] = target: T1, Tyrosine-protein phosphatase non-receptor type substrate 1 (Homo sapiens) + Leukocyte surface antigen CD47 (Homo sapiens) (UniProt P78324+Q08722); test: CD47-SIRPalpha protein protein interaction - LANCE assay qHTS validation (AID 1347057; active = well fitted curve in the direction sought with a large enough effect in the signal ratio, with a control signal flat, not every such curve was filed as active; the % refers to the signal ratio)
# Outline: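 First, His-tagged CD47 and Eu-labelled anti-His antibody met the compound for 30 min; next, site-specifically biotinylated SIRPalpha was added for 30 min; finally streptavidin-APC was added before reading the TR-FRET ratio.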
# [7] = target: T1, Tyrosine-protein phosphatase non-receptor type substrate 1 (Homo sapiens) + Leukocyte surface antigen CD47 (Homo sapiens); test: CD47-SIRPalpha protein protein interaction - HTRF assay qHTS validation (AID 1347058; active = well fitted curve in the direction sought with a large enough effect in the signal ratio, not every such curve was filed as active; the % refers to the signal ratio;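 also: recombinant soluble extracellular CD47 with His tag and biotinylated SIRPalpha domains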)
# Outline: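 TR-FRET read (Ch1/Ch2 ratio) of soluble extracellular CD47 and Avi-biotinylated SIRPalpha domains in PBS pH 7.4 with 0.05% IGEPAL; 7-point compound titration. Sequential 30 min room-temperature steps; non-biotinylated SIRPalpha as control inhibitor.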
# [8] = target: T1, Tyrosine-protein phosphatase non-receptor type substrate 1 (Homo sapiens) + Leukocyte surface antigen CD47 (Homo sapiens); test: CD47-SIRPalpha protein protein interaction - Alpha assay qHTS validation (AID 1347059);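 also: bead proximity luminescence from CD47 binding SIRPalpha after compound preincubation with SIRPalpha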
# Outline: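 Binding is measured by AlphaScreen proximity: Ni-NTA acceptor beads capture His-CD47, streptavidin donor beads capture biotin-SIRPalpha. Each of three additions (SIRPalpha with compound, CD47, beads) incubates 30 min at room temperature protected from light.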
# [9] = Identifying Small Molecule Inhibitors of Pancreatic Cancer Stem Cells (SN12C, Spheroid) (AID 1259360)
# Outline: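 Monolayer and spheroid cultures are compared. Spheroids form over 14 days in stem cell medium on hydrogel-coated low-attachment plates, then are exposed to compound for 48 h before CellTiter-Glo luminescence.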
# [10] = Identifying Small Molecule Inhibitors of Pancreatic Cancer Stem Cells (A278, Adherent) (AID 1259361);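 also: viability read after 48 h compound exposure; nearly all actives have a fitted effect of over 35% in size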
# Outline: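 Adherent (2D) versus sphere (3D) formats; spheres generated 14 d in SCM beforehand. Compound transferred by pin tool after 4 h, 48 h incubation, CellTiter-Glo endpoint.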
# T1 sequence (P78324 whole entry, looked up): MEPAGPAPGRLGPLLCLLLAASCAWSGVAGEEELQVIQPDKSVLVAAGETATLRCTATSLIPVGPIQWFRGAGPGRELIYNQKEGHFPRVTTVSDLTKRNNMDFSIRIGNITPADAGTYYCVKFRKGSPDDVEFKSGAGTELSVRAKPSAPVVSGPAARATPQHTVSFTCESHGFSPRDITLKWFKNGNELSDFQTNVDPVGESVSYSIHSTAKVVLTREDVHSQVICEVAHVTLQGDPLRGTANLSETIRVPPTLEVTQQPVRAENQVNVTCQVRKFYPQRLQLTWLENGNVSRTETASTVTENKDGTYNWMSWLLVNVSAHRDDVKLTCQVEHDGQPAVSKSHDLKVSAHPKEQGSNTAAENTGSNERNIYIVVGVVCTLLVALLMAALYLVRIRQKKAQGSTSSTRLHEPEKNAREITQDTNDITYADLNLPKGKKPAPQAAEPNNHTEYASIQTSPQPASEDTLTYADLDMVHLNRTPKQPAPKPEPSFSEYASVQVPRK
# T1 sequence (Q08722 whole entry, looked up): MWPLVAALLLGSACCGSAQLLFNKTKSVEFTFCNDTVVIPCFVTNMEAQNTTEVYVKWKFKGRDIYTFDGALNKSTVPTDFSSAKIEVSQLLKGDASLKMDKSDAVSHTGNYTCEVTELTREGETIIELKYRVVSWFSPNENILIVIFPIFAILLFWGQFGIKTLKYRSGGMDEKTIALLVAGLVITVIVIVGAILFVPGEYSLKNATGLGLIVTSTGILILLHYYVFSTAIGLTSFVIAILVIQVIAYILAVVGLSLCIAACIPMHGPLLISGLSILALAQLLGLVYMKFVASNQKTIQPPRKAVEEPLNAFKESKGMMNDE
# Chain of Atrial natriuretic peptide receptor 2 (Homo sapiens) (P20594 whole entry, looked up): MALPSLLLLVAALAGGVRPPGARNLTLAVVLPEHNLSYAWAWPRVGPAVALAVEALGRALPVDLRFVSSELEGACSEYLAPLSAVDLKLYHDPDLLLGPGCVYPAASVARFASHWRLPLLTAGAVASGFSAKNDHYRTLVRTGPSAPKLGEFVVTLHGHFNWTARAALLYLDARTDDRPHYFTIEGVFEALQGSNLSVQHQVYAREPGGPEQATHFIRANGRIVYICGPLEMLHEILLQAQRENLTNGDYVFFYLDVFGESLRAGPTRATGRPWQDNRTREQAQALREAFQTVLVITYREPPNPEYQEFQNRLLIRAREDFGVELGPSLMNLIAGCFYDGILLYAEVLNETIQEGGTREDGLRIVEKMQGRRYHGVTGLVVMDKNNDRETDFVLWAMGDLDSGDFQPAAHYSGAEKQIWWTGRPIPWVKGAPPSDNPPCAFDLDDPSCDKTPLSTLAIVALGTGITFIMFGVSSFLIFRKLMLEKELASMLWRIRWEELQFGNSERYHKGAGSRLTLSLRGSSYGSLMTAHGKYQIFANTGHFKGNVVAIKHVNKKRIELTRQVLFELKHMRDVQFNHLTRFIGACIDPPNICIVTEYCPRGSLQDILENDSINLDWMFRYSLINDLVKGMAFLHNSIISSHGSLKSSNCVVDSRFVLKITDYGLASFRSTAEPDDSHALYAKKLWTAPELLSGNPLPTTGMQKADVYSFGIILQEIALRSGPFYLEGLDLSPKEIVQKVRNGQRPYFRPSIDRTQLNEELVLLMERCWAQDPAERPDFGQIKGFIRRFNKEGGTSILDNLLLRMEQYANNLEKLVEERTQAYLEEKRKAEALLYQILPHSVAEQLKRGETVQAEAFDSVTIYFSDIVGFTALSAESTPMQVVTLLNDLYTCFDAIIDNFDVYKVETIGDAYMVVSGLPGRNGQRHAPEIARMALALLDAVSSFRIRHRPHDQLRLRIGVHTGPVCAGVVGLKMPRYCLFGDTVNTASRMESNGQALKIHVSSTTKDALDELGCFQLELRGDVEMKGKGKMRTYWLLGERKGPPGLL
compound,measurement,setting,value
CN1C(=O)CC(=O)N(c2ccccc2)c2cc(Cl)ccc21,Potency,[1],inactive
C[C@]12CC[C@@H]3c4ccc(OC(=O)N(CCCl)CCCl)cc4CC[C@H]3[C@@H]1CC[C@@H]2OP(=O)(O)O,outcome,[2],inactive
same,Potency,[1],inactive
same,outcome,[3],inactive
CN=C1CN(O)C(c2ccccc2)=c2cc(Cl)ccc2=N1,Potency,[1],inactive
O=C(O)/C=C\C(=O)O,Potency,[1],inactive
CN[C@@H](C)Cc1ccccc1,Potency,[1],inactive
NCCc1ccc(O)cc1,Potency,[1],inactive
same,outcome,[4],inactive
same,outcome,[5],inactive
same,outcome,[3],inactive
same,outcome,[6],inactive
same,outcome,[7],inactive
same,outcome,[8],inactive
O=C1Nc2ccc(Cl)cc2C(c2ccccc2Cl)=NC1O (stereo not given),Potency,[1],inactive
COc1cccc([C@@]2(O)CCCC[C@@H]2CN(C)C)c1,Potency,[1],inactive
CCC1(c2ccc(N)cc2)CCC(=O)NC1=O (stereo not given),Potency,[1],inactive
same,outcome,[4],inactive
same,outcome,[5],inactive
same,outcome,[3],inactive
same,outcome,[6],inactive
same,outcome,[7],inactive
same,outcome,[8],inactive
COC(=O)C(c1ccccc1)C1CCCCN1 (stereo not given),Potency,[1],inactive
CCCCC/C=C\C/C=C\C/C=C\C/C=C\CCCC(=O)NCC(=O)O,"activity change, negative = cytotoxicity",[1],0.883% [at 5.11 µM]
same,outcome,[4],inactive
same,outcome,[5],inactive
same,outcome,[3],inactive
CN1C(=O)CCS(=O)(=O)C1c1ccc(Cl)cc1 (stereo not given),Potency,[1],inactive
same,outcome,[4],inactive
same,outcome,[5],inactive
same,outcome,[3],inactive
same,outcome,[6],inactive
same,outcome,[7],inactive
same,outcome,[8],inactive
COc1ccc2c(c1OC)C(=O)O[C@H]2[C@@H]1c2cc3c(cc2CCN1C)OCO3,Potency,[1],inactive
same,outcome,[4],inactive
same,outcome,[5],inactive
same,outcome,[3],inactive
same,outcome,[6],inactive
same,outcome,[7],inactive
same,outcome,[8],inactive
Nc1ccn(C[C@@H](CO)OCP(=O)(O)O)c(=O)n1,outcome,[2],inactive [at 17.4 µM]
same,Potency,[1],inactive
O=C1Nc2ccc(Cl)cc2C(c2ccccc2)=NC1O (stereo not given),Potency,[1],inactive
O=C(O)CCCc1ccc(N(CCCl)CCCl)cc1,outcome,[2],inactive
same,Potency,[1],inactive
same,outcome,[4],inactive
same,outcome,[5],inactive
same,outcome,[3],inactive
C=C(C)[C@H]1CN[C@H](C(=O)O)[C@H]1CC(=O)O,Potency,[1],inactive
same,outcome,[5],inactive
same,outcome,[3],inactive
same,outcome,[6],inactive
same,outcome,[7],inactive
same,outcome,[8],inactive
CC(C)N(CCC(C(N)=O)(c1ccccc1)c1ccccn1)C(C)C (stereo not given),Potency,[1],inactive
same,outcome,[4],inactive
same,outcome,[5],inactive
same,outcome,[3],inactive
same,outcome,[6],inactive
same,outcome,[7],inactive
same,outcome,[8],inactive
CC(C)(C)NCC(O)c1ccccc1Cl (stereo not given),Potency,[1],inactive
same,outcome,[4],inactive
same,outcome,[5],inactive
same,outcome,[3],inactive
same,outcome,[6],inactive
same,outcome,[7],inactive
same,outcome,[8],inactive
CC(C)[C@H]1C(=O)N2CCC[C@H]2[C@]2(O)O[C@](NC(=O)[C@@H]3C[C@@H]4c5cccc6[nH]cc(c56)C[C@H]4N(C)C3)(C(C)C)C(=O)N12,Potency,[1],inactive
CC(=O)OCC1=C(C(=O)O)N2C(=O)[C@@H](N)[C@H]2SC1,outcome,[2],inactive
same,Potency,[1],inactive
same,outcome,[3],inactive
CCCC(C)(COC(N)=O)COC(N)=O,Potency,[1],inactive
CCCCCN(C)CCC(O)(P(=O)(O)O)P(=O)(O)O,outcome,[2],inactive
same,Potency,[1],inactive
same,outcome,[3],inactive
same,outcome,[6],inactive
same,outcome,[7],inactive
same,outcome,[8],inactive
Clc1ccc2c(c1)C(c1ccccc1)=NCc1nncn1-2,Potency,[1],inactive
O=P1(N(CCCl)CCCl)NCCCO1 (stereo not given),outcome,[9],inactive
same,outcome,[10],inactive
same,Potency,[1],inactive
same,outcome,[4],inactive
same,outcome,[5],inactive
same,outcome,[3],inactive
same,outcome,[6],inactive
same,outcome,[7],inactive
same,outcome,[8],inactive
CC(NC(C)(C)C)C(=O)c1cccc(Cl)c1 (stereo not given),Potency,[1],inactive
same,outcome,[4],inactive
same,outcome,[5],inactive
same,outcome,[3],inactive
same,outcome,[6],inactive
same,outcome,[7],inactive
same,outcome,[8],inactive
C=CCN1C[C@H](C)N([C@H](c2ccc(C(=O)N(CC)CC)cc2)c2cccc(OC)c2)C[C@H]1C,outcome,[2],inactive [at 9.29 µM]
same,"activity change, negative = cytotoxicity",[1],-6.15% [at 9.29 µM]
same,outcome,[3],inactive
CC(C)c1cccc(C(C)C)c1O,Potency,[1],inactive
same,outcome,[4],inactive
same,outcome,[5],inactive
same,outcome,[3],inactive
same,outcome,[6],inactive
same,outcome,[7],inactive
same,outcome,[8],inactive
C[N+]1(CCF)[C@@H]2CC[C@H]1CC(OC(=O)C(O)(c1ccccc1)c1ccccc1)C2 (stereo not given in full),Potency,[1],inactive
same,outcome,[3],inactive
O=c1[nH]oc2c1CCNC2,Potency,[1],inactive
same,outcome,[4],inactive
same,outcome,[5],inactive
same,outcome,[3],inactive
same,outcome,[6],inactive
same,outcome,[7],inactive
same,outcome,[8],inactive
C[C@]12CCC(=O)C=C1CC[C@@H]1[C@H]3CC[C@](C)(O)[C@@]3(C)CC[C@@H]12,Potency,[1],31.6 µM (active)
Cc1ncsc1CCCl,Potency,[1],inactive
same,outcome,[4],inactive
same,outcome,[5],inactive
same,outcome,[3],inactive
same,outcome,[6],inactive
same,outcome,[7],inactive
same,outcome,[8],inactive
